In PubChem BioAssay one finds growth inhibition data, which are given here for 15 molecules.

Each structure is given as a SMILES string. Calls of active or inactive are those of the source.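 Rule for the calls: active = growth inhibition above 50% at the single 2 µM test dose, taken to imply half-maximal potency below 2 µM; inactive = the rest.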

The experiment is described as follows: antimalarial activity against Dd2 strain (AID 2302).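 Note: 0% = DMSO untreated growth and 100% = chloroquine plus artemisinin killed control.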 The settings on record: P. falciparum Dd2 in RBCs, LDH growth readout, 72 h; at 2 µM; hits give high values.
As to `COc1cc2c(cc1C(F)(F)F)N(C(=O)Nc1cc(F)c(F)c(-c3cccnc3)c1)CC2`, the growth inhibition was 15% (inactive).
For the molecule `CCCn1cc2c(ccc3nc(N)nc(N)c32)n1`, the growth inhibition is 0% (inactive).
With `Oc1ccc2[nH]c(-c3cccs3)nc2c1CN1CCC(N2CCCC2)CC1` the figure was 13% (inactive).
With `CN1Cc2cc(NC(=O)/C=C/c3ccccc3Cl)ccc2C(C)(C)C1` the figure was 96% (active).
With `CN(C)CCOc1ccc2[nH]c(-c3cccc(OCc4ccccc4)c3)nc2c1C#N` the figure was 86% (active).
Regarding `O=C(NC1CCN(Cc2ccccc2O)C1)c1cccc(C(F)(F)F)c1` (stereo not given), the growth inhibition is 62% (active).
Consider `Cc1cc(NN=Cc2ccc(Cl)cc2)c2ccc(F)cc2n1`, for which the growth inhibition is 87% (active).
Regarding `O=C(CCCC(=O)Nc1ccc(C2=NCCN2)cc1)Nc1ccc(C2=NCCN2)cc1`, the growth inhibition was 81% (active).
In the case of `O=C(NC1CCCCN(Cc2ccc3c(c2)OCCO3)C1)c1cc(-c2ccccc2F)cs1` (stereo not given) it was 19% (inactive).
With `CC(=O)N1CCC(C(=O)Nc2ccc(-c3cccc(-c4nc5ccc(C(F)(F)F)cc5[nH]4)c3)cc2)CC1` the figure was 33% (inactive).
With `O=[N+]([O-])c1ccccc1C=NNc1c2c(nc3ccccc13)CCCC2` the figure was 99% (active); with `CCNc1cc(C(=O)N[C@@H](Cc2ccccc2)[C@H](O)CNCc2cccc(-n3ccnc3)c2)cc(N2CCCC2=O)c1`, 96% (active); with `Cc1cccc2[nH]c(-c3ccc(-c4ccc(CN5CCC(C(N)=O)CC5)cc4)s3)nc12`, 51% (active).
Turning to `Cc1cccc2[nH]c(-c3ccc(-c4cccc(C(=O)N5CCCCC5C(C)O)c4)s3)nc12` (stereo not given), the growth inhibition was 53% (active).
As for `COc1ccc2ncc(F)c([C@H](O)CN3CCC(NCc4cc5c(cn4)OCCO5)CC3)c2c1`, the growth inhibition is 97% (active).
